# Assay outcomes (PubChem)
# Tb PYK inh: blocks Trypanosoma brucei pyruvate kinase. Potency, µM (titrated, usually from 76.8 µM), usual class: inhibitors. actives 0.12% (n = 410,000). Q57TT1. TbPYK enzyme, Kinase-Glo Plus ATP luminescence, 45 min. AID 624173; also: nearly all actives have a fitted effect of over 50% in size
#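 Activity of T. brucei pyruvate kinase was followed by Kinase-Glo Plus luminescence after the enzyme reacted 45 min at room temperature with 130 uM ADP (final) and substrate. Test compounds were added before ADP at multiple concentrations.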
# LmPK inh: inhibitors of Leishmania mexicana pyruvate kinase. purified LmPK, Kinase-Glo ATP luminescence, 1 h. Potency, µM (top dose mostly 57.5 µM), hits mostly inhibitors. actives 0.37% (n = 290,000). AID 1721
# Target sequence (Q27686 whole entry, looked up): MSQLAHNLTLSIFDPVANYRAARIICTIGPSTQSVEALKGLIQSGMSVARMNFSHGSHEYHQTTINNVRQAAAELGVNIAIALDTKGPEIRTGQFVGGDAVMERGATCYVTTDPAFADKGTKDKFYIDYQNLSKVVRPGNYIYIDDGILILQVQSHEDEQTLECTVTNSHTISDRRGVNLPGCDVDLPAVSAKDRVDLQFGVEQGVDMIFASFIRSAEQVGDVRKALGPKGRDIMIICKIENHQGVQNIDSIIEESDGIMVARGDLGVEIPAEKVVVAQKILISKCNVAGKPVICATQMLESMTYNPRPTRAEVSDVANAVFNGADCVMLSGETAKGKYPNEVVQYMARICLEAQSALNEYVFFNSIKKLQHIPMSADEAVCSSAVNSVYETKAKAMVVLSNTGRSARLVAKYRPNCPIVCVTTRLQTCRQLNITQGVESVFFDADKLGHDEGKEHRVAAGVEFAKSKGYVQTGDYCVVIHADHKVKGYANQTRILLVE
#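 ATP generated from ADP (0.1 mM) and PEP (0.5 mM) by 0.1 nM LmPK over 1 h at room temperature (pH 7.2 imidazole buffer) was detected by coupled luciferase luminescence. Values were normalized to uninhibited and no-enzyme wells.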
# RE007 growth inh: less growth of the S. pombe RE007 Vpr strain. S. pombe RE007 Vpr strain, BacTiter-Glo ATP luminescence, 24 h. Potency, µM (series often up to 92.2 µM), hits mostly inhibitors. actives 0.21% (n = 360,000); active = well fitted falling curve with a large enough effect; also: nearly all actives have a fitted effect of over 50% in size
#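 Fission yeast strain RE007, carrying one chromosomally integrated HIV-1 vpr copy, was seeded at OD 0.01 in PMG+AL medium with 23 nL pinned compound. After 24 h at 30 °C and 99% humidity, viability was read by BacTiter-Glo luminescence.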
# Shiga inhibitor: blocks Shiga toxin action in Vero cells; AID 2315; Vero cells, Shiga toxin protein synthesis inhibition reporter; inhibition, % at 38.7 µM; actives 9.2% (n = 290,000); in the data active = inhibition mostly above about 28%, no sharp cut-off; inactive = mostly below about 43%
# CHX counter: affects cycloheximide protein synthesis inhibition readout, counter-screen; max response, %; cell reporter, cycloheximide protein synthesis inhibition counterscreen; AID 2314; actives 12% (n = 300,000); in the data active = max response mostly above about 13%, no sharp cut-off; inactive = mostly below about 14%; also: read at 38.3 µM for the half of the compounds with a filed dose
# Giardia FBPA inh: Giardia lamblia aldolase inhibition. A8B2U2. purified Giardia FBPA. Potency, µM (titrated, usually from 59.6 µM), most hits filed as inhibitors. actives 0.71% (n = 290,000). AID 2451; also: nearly all actives have a fitted effect of over 55% in size
#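 Giardia FBPA (40 nM reagent) was preincubated 10 min at RT with compound (up to 57.5 uM final), then substrate plus GAPDH/TPI/NAD/arsenate coupling system with diaphorase/resazurin was added; resorufin fluorescence (525/598 nm) was read after 20 min.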
# A number is an active result; - = inactive; ? = inconclusive; . = no result given; ! = not confirmed by another sample; [ ] = dose if it differs, or a comment. Only a selection was taken, and hits are over-represented in it overall. Unless noted, calls follow the shape of the dose curve; as a rule, active = well fitted curve in the direction sought with a large enough effect; inconclusive = small, poorly fitted or top-dose-only effect, or another doubt; inactive = no such curve, though single readings can be large; an effect the other way counts as inactive or inconclusive.
SMILES,Tb PYK inh,LmPK inh,RE007 growth inh,Shiga inhibitor,CHX counter,Giardia FBPA inh
CC12CCC(C(=O)Nc3nccs3)(OC1=O)C2(C)C (stereo unspecified),.,-,-[3.69 µM],-,-,-
CCOc1ccc(C(=O)NCC(C)C)cc1,-,-,-,57,22,-
COCCCn1c(=O)c2sccc2n2c(CCCC(=O)Nc3cc(C)cc(C)c3)nnc12,-,.,.,.,.,.
CCOC(=O)CN(C(=O)CSc1nnc(-c2cccc(OC)c2)o1)c1ccc(F)cc1,-,-,-,-,14.7,-
Cn1c(C(=O)NC2CCCCC2)cc2c(=O)n3ccccc3nc21,-,-,-,-,22.7,.
Cc1ccc2c(COC(=O)c3cnc(C)cn3)cc(=O)oc2c1,.,-,.,-,-,-
CCCOc1ccc(N2C(=O)CC(SCCN)C2=O)cc1 (stereo unspecified),-,-,7.9µM,93,50,-
O=c1c2c3c(sc2nc2sc(C4CC4)nn12)CCCC3,-,-,-,-,33,-
CCOc1ccccc1N1CC(c2nc3ccccc3n2CCOc2ccccc2OC)CC1=O (stereo unspecified),-,.,.,.,.,.
CC1C(=O)NN=C1C(=O)N/N=C\C(Br)=C\c1ccccc1 (stereo unspecified),-,-,-,52.7,17.5,-
Cc1cccc(CSc2ncc(Cl)c(C(=O)Nc3sc4c(c3C(N)=O)CCCC4)n2)c1,-,.,.,.,.,.
Cc1ccc(/C=C2/CCc3c([nH]c4ccccc34)C2=O)cc1,-,-,-,52,29,-
CCn1c(=N)c(C(=O)NC2CCCC2)cc2c(=O)n3ccccc3nc21,-,.,.,.,.,.
COc1cc(/C=N/Nc2nc(=O)[nH]nc2C)ccc1O,-,-,-,70,37,?
Cc1nc(NC(=O)c2ccccc2)sc1-c1csc(Nc2ccc(C(=O)O)cc2)n1,-,-,-,-,10.1,-
O=C(CC[C@H]1O[C@@H](n2ccc(=O)[nH]c2=O)[C@H](O)[C@@H]1O)NCCCc1ccccc1,-,.,-,.,.,.
N#Cc1ccc(CSc2nc3c(c(=O)[nH]2)CCCC3)cc1,-,.,.,.,.,.
COC(=O)c1ccccc1NC(=O)CSc1nc2ccccc2nc1Cc1ccc(F)cc1,-[15.4 µM],.,.,.,.,.
C#C[C@]1(O)CCC2C3CCC4=Cc5oncc5C[C@@]4(C)C3CC[C@@]21C (stereo partly specified),.,.,.,.,.,-
Cc1cc(-c2ccc(C)c(S(=O)(=O)NC(c3cccs3)C(C)C)c2)on1 (stereo unspecified),-,.,.,.,.,.
CCC1(CC)NC(=O)N(CC(=O)Nc2cccc3ccccc23)C1=O,-,.,-,.,.,.
O=C(OCC(=O)c1c[nH]c2ccccc12)c1ccc(Br)o1,-,-,-,111,26,-
Clc1cccc(Cl)c1CSc1nnc2ccccn12,-,-,-,-,-,-
Cc1c(NC(=O)Nc2ccc3c(c2)OCO3)cccc1[N+](=O)[O-],-,-,-,77,42,.
COc1cc2[nH]c(C(=O)Nc3ccc4c(c3)OCCO4)cc2c(OC)c1OC,-,-,-,91,40,.
CCOc1ncccc1C(=O)OCc1nnc(-c2ccccc2)o1,-,-,-,-,-,-
Cc1c(C)n(Cc2ccccc2)c2ncnc(NCCN(C)C)c12,-,-,.,-,-,-
